Assay results: PubChem BioAssay (NCI)
Compounds without any hit were thinned out: in the full panel of roughly 79,000, 15% have a hit. A number with no mark means an inactive call. Cut-off read from the data, not from the text of the source: active = growth inhibition above about 70%; inactive = the rest. *1 amine or outer side, *2 acyl side, *3 side chain or, on linkers, in order; H or OH if unused. Where a SMILES comes first, the peptide text is derived from it. The star is where a group is joined. γGlu = O=C(O)[CH](CCC(=O)[*:2])N[*:1]; NHOH = ON*

assay: NCI Yeast Anticancer Drug Screen. Data for the rad50 strain (AID 155);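 note: 0% = growth of vehicle-only cultures of the same strain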; settings: S. cerevisiae rad50 strain growth inhibition; at 50.0 µM; hits give high values
Outline: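 Inhibition values express reduced yeast growth in compound-treated cultures relative to vehicle-treated controls.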

Row | Structure (SMILES) | growth inhibition [%]
1 | CCSC(OC(C)=O)C(Nc1ccc([N+](=O)[O-])cc1[N+](=O)[O-])C(OC(C)=O)C(OC(C)=O)C(COC(C)=O)OC(C)=O (stereo not given) | 23.7
2 | O=C1NC2Cc3ccccc3C(C2)O1 (stereo not given) | 2.8
3 | Fc1ccc2c(c1)Nc1ccccc1S2 | -6.1
4 | CNc1ccc(Br)cc1[N+](=O)[O-] | -22.2
5 | NCCS/C=C/C(=O)Oc1ccc(Br)cc1 | 35.5
6 | Cc1nn2c(-c3ccccc3)cnnc2c1-c1ccccc1 | -19.4
7 | CCCCCCCCCCCCCCSc1ccc2ccccc2c1 | -9.15
8 | CC(C(=O)O)/C(=C\c1ccc2c(c1)OCO2)C(=O)O (stereo not given) | 8.15
9 | O=C(O)CC(NC(=O)C(CC(=O)OCc1ccccc1)NC(=O)OCc1ccccc1)C(=O)OCc1ccccc1 (stereo not given) | 44.5
10 | C=C(C)C1CCC2(C)CC3C(=C)CC(O)C(O)C3(C)CCC12 (stereo not given) | 48.2
11 | O=c1ccn(Cc2ccccc2)c(=O)[nH]1 | 25.6
12 | Oc1cc(CN2CCOCCOCCOCCOCC2)c(O)cc1CN1CCOCCOCCOCCOCC1 | 7.85
13 | O=c1[nH]c(=O)c2ncn(-c3ccc(Cl)cc3)c2[nH]1 | -7.35
14 | OC(c1ccc(Cl)cc1)c1nc2ccccc2[nH]1 (stereo not given) | 40.8
15 | COc1cc(OC)c2nccc(NCCCN(C)C)c2c1[N+](=O)[O-] | 4.75
16 | CSc1n[nH]c(NC(=O)c2ccccc2Cl)n1 | -0.9
17 | C1CCC(C(CCCCC(C2CCCCC2)C2CCCCC2)C2CCCCC2)CC1 | 46.5
18 | CC(=O)NC(c1ccc(F)cc1)(c1ccc(F)cc1)C(F)(F)F | 40.4
19 | CCC(O)C(C)CO (stereo not given) | 11.8
20 | COC(=O)c1cc(C(=O)OC)c(CC(=O)C(=O)Nc2ccc(Cl)c(C(F)(F)F)c2)nc1CC(=O)C(=O)Nc1ccc(Cl)c(C(F)(F)F)c1 | -25.2

Row | Structure (SMILES) | growth inhibition [%]
21 | CN1C/C(=C\C=C\c2ccccc2)C(=O)/C(=C/C=C/c2ccccc2)C1 | 66.7
22 | O=C(OCC(OC(=O)c1ccccc1)C1CC(C(O)C2CCCCC2)C(=O)O1)c1ccccc1 (stereo not given) | 5.25
23 | CC(COc1ccccc1)OC=O (stereo not given) | 10.6
24 | NC(CCC(=O)NC(CCC(=O)NO)C(=O)NCC(=O)O)C(=O)O (stereo not given) (γGlu-Glu(NHOH)-Gly-OH; configuration not given here) | -29.5
25 | COC(=O)C1=C(C(=O)OC)C2(C(=O)OC)OC1(OC)C(C1(C(=O)OC)C(C(=O)OC)=C1C(=O)OC)=C2C(=O)OC (stereo not given) | 16
26 | CCN(CC)c1ccc(NC(=S)Nc2cccc(C(F)(F)F)c2)c(C)c1 | 35.9
27 | C/C(=N/O)c1ccc[nH]1 | -3.6
28 | CC(NC(=O)OC(C)(C)C)C(=O)C(N)=O (stereo not given) | -16.2
29 | CCOC(CN1CCCCC1)OCC | -7.85
30 | O=Cc1c(O)nc[nH]c1=O | -23.9
31 | COc1ccc2c(c1)CCC1C2CCC2(C)C(=O)C(n3cnc4c(SC)ncnc43)CC12 (stereo not given) | 42.3
32 | CC(C)(O)/C(=N/O)c1ccc(-c2ccccc2)cc1 | -4.05
33 | C=CCN=C(N)SCCN(CCSC(N)=NCC=C)C(N)=O | 36.1
34 | COc1cccc(NC(=O)CC(=O)N2N=C(C)C(N=Nc3ccc(S(=O)(=O)c4ccc(N=NC5C(=O)N(C(=O)CC(=O)Nc6cccc(OC)c6)N=C5C)cc4)cc3)C2=O)c1 (stereo not given) | 27.4
35 | Cn1c(-c2ccccc2)nc(-c2ccccc2)[n+]1[O-] | 8.75
36 | Cc1cccc(O)c1C(=O)O | -8.15
37 | COc1cc(OC)c(NC(=O)NC(C)(C)C)cc1Cl | -3.35
38 | CCOC(=O)c1nc2ccc(C(F)(F)F)cc2nc1NCc1ccc(F)cc1 | -13.9
39 | CN(C)CCCNC=O | -30.2
40 | Nc1nc(N)c2nc(CNc3ccc(C(=O)NC(CCCNC(=O)c4ccccc4C(=O)O)C(=O)O)cc3)cnc2n1 (stereo not given) | -14.1
